# Rows were chosen to be rich in hits. Some 4.7% of all compounds tested hit in one or more screens of this group.
# D1 agonist – Allosteric Agonists of the Human D1 Dopamine Receptor: qHTS. HEK293 T-REx D1 cells, calcium flux, agonist mode. 1% of 360,000 active. D(1A) dopamine receptor (Homo sapiens), P21728. AID 504660, 2011. activation, % at 2 µM; further: 0% is about no effect
#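 Inducible HEK293 T-REx D1 cells, force-coupled to calcium signalling, were plated at 4000 cells/well with tetracycline and held overnight at 30 C. After no-wash calcium dye loading, compound-evoked calcium rise over 180 s flagged agonists.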
# TRHR agonist – qHTS for Small Molecule Agonists and Allosteric Enhancers of Human TRH Receptor: Primary Screen for Agonists | Thyrotropin-releasing hormone receptor (Homo sapiens), P34981 | TRHR cells, calcium flux fluo-8, FDSS agonist mode | AID 493084, 2011 | activation, % at 2 µM | 0.18% of 360,000 active; further: 0% is about no effect
# Target sequence (P34981 whole entry, looked up): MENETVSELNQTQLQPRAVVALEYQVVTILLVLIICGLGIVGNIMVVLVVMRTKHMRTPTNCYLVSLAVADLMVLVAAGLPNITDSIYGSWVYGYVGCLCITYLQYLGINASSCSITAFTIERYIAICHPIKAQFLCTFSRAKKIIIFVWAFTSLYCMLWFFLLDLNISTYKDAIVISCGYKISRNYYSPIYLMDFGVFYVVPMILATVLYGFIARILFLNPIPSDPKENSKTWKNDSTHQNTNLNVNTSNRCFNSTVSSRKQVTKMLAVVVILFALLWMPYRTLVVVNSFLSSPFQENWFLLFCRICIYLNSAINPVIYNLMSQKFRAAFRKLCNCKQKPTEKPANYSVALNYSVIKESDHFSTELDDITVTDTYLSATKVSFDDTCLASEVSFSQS
#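 Agonist-mode FDSS calcium read (Ex 480/Em 530, 1 s cycles) in 1536-well TRHR cells with fluo-8 dye, after 10-cycle baseline and 23 nL compound addition; TRH at EC20 (10 nM final) added afterwards for the enhancer phase.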
# D1 PAM – Potentiators of Human D1 Dopamine Receptor: qHTS; D(1A) dopamine receptor (Homo sapiens), P21728; HEK293 TREx D1 cells, calcium flux, dopamine EC20 potentiation; potentiation, % at 10 µM; 0.036% of 360,000 active; in the data active means potentiation above about 30%; further: 0% is about no effect
# TRHR PAM – qHTS for Small Molecule Agonists and Allosteric Enhancers of Human TRH Receptor: Primary Screen for Enhancers | Thyrotropin-releasing hormone receptor (Homo sapiens), P34981 | TRHR cells, fluo-8 calcium fluorescence, EC20 TRH enhancement | enhancement, % at 2 µM | 0.66% of 360,000 active | AID 493056, 2011; in the data active means enhancement above about 30%; further: 0% is about no effect
#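 Enhancer read-out: after compound pinning and an initial kinetic agonist-mode read, an EC20 of TRH (10 nM final) was injected and fluo-8 calcium signal (Ex 480/Em 530) followed at 1 s/cycle for 100 cycles in TRHR-expressing cells.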
# D1 antag – Antagonist of Human D 1 Dopamine Receptor: qHTS | HEK293 TREx D1 cells, calcium flux, dopamine EC80; active compounds read low | 3.2% of 360,000 active | activity change, negative = inhibition, % at 10 µM; in the data active means activity change below about -30%; further: on the % scale 0 is the no-effect control and ±100 the full control effect
#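 Kinetic fluorescence of a calcium dye serves as the read-out. D1-expressing Hek293 Trex cells, induced overnight at 30 C, are exposed to compound for 180 s before an EC80 dopamine addition, then read 180 s further.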
# Starred values were filed as active, the others as inactive; · = not tested or not shown; ! = not active in a repeat. Unless noted, no stated cut-off is given here; in the data, active means activation above about 30%; inactive means the rest.
SMILES,D1 agonist,TRHR agonist,D1 PAM,TRHR PAM,D1 antag
O=C(CN1N=C(c2ccc(Cl)cc2)CCC1=O)NCCc1ccc(Cl)cc1,-6,0,-1,-1,-20
CC1(NC(=O)C2CCN(C(=O)Nc3ccccc3)CC2)CCS(=O)(=O)C1 (configuration not stated),1,0,-2,-4,-3
CCN(CC)c1ccc(/C=c2/sc3nnc(-c4ccccc4C)n3c2=O)cc1,31*,7,-5,1,-25
CCOC(=O)N1CCN(C(=O)CNC(=O)c2nn(-c3ccc(OC)cc3OC)c(=O)c3ccccc23)CC1,-3,-1,-1,3,-17
COc1cc(OC)cc(C(=O)Nc2ccc3nc(N4CCC(C)CC4)cc(C)c3c2)c1,4,0,1,-3,1
Cc1[nH]c2c(Br)cccc2c1[C@H]1[C@@H](CC#N)C1(C)C,5,0,-4,32*,3
Cc1cc(Nc2ccccc2)c2c([N+](=O)[O-])cc(C)c(C)c2n1,3,-1,-6,39*,-2
CCc1ccc(NC(=S)NC2CC3CCCC(C2)N3Cc2ccccc2)cc1 (configuration not stated),20,0,1,7,-29
CC(=O)Oc1ccc(C(=O)Cc2ccccn2)c(O)c1,2,0,-3,-5,-12
O=C(COC(=O)c1ccc2c(c1[N+](=O)[O-])C(=O)c1ccccc1C2=O)NC1CC1,0,0,-3,0,-5
CCC(=O)Nc1ccc(Br)c(Cl)c1,2,0,0,3,-8
O=C(CNS(=O)(=O)c1ccc2ccccc2c1)OCc1csc(-c2ccccc2)n1,9,1,-7,2,-11
Cc1ccc(S(=O)(=O)N2CCCCC2)cc1NC(=O)C1CCC1,7,0,·,4,-34*
CCOC(=O)C1=C(O)C(=O)N(c2ccc(S(N)(=O)=O)cc2)C1c1ccc(Cl)cc1 (configuration not stated),0,-1,0,-2,-38*
O=C(CNc1cccc2ccccc12)N/N=C/c1ccc(OC(=O)/C=C/c2ccco2)cc1,3,0,-3,-2,-70*
CCOc1cc(C(=O)Nc2ccc3oc(-c4ccc(F)cc4Cl)nc3c2)cc(OCC)c1OCC,1,0,-2,-7,-9
N#CC(C(=O)NC1CCCCC1)c1nc2ccccc2nc1N1CCN(c2ccccc2F)CC1 (configuration not stated),10,1,-3,-5,-35*
Cc1nn(C)c(Cl)c1CN1CCCC(C(=O)Nc2cccc(-n3cccn3)c2)C1 (configuration not stated),5,0,-3,7,-35*
CCc1ccc(C(=O)c2cnc3ccc(F)cc3c2S(=O)(=O)c2ccccc2)cc1,2,0,-7,-1,-42*
O=C(NCc1ccco1)c1ccc2c(c1)C(=O)c1ccccc1-2,2,0,-4,2,-31*
COc1ccc(SCC(=O)Nc2ccc(N3CCN(C)CC3)c(F)c2)cc1,4,-1,-25,-8,3
O=C(c1cccc(N2CCCC2=O)c1)N1CCN(c2cccc(Cl)c2)CC1,17,0,-7,-3,-57*
CCOC(=O)c1cc(S(=O)(=O)NCc2ccc(F)cc2)[nH]n1,3,-1,-2,3,-21
C(=C\c1ccc2ccccc2n1)/c1ccccc1,3,1,5,-4,42
CN(C(=O)COC(=O)c1cccnc1Nc1ccccc1F)C1CCS(=O)(=O)C1 (configuration not stated),0,-2,-2,-2,-31*
SMILES,D1 agonist,TRHR agonist,D1 PAM,TRHR PAM,D1 antag
CCCCc1nn2c(=O)cc(COC(=O)CNC(=O)c3ccccc3C)nc2s1,2,0,-5,-2,-15
Cc1ccc2nc(NCCCN3CCOCC3)c(C=NCCCN3CCOCC3)c(=O)n2c1,1,0,-8,32*,11
COc1ccc(CN2CCC(Oc3cc(C(=O)NC4CC4)ccc3OC)CC2)c(O)c1,4,0,-15,1,-77*
Cn1nnnc1SCCCNCc1cccc(OCc2ccccc2F)c1,45*,1,-1,-3,-4
O=C(NCCCNc1ccc(C(F)(F)F)cc1[N+](=O)[O-])c1cc(F)c(F)cc1Cl,16,1,-5,-1,-43*
COc1ccc(S(=O)(=O)N2CCC(C(=O)NCCC3=CCCCC3)CC2)cc1OC,1,0,-7,10,-43*
Cc1cc(C(=O)N/N=C/c2c(C)[nH]c3ccccc23)n[nH]1,3,-1,1,1,-20
N#Cc1ccc(CSc2nnc(-c3ccncc3)n2CCc2ccccc2)cc1,1,0,-4,-5,4
COc1ccc(OC)c(NC(=O)C2CCN(c3cc(-c4ccccc4)nc4ncnn34)CC2)c1,2,-1,5,6,-4
COc1ccc(S(=O)(=O)N2CCOC2CNC(=O)C(=O)NCc2cccnc2)cc1C (configuration not stated),2,0,-2,-2,9
CCOC(=O)N1CCN(C(=O)c2c[nH]c3ccc(S(=O)(=O)N(C)c4ccccc4C)cc3c2=O)CC1,2,1,-10,-1,-34*
O=C(COc1ccc(F)cc1)Nc1ccc(-n2cnnn2)cc1,4,0,-12,-2,-36*
COc1ccc(NC(=O)c2cc(S(=O)(=O)N3CCCCC3)c[nH]2)cc1,0,-1,-3,-2,6
Cc1ccc(Cl)cc1NC(=O)c1cc(CN2CCCC2)on1,5,0,-1,10,-4
CN1CCN(/N=C/c2ccc(-c3ccccc3)cc2)CC1,72*,-1,-6,-1,-76*
CC(C)NS(=O)(=O)c1ccc(N2C(=O)c3ccccc3C2=O)cc1,12,1,-1,-7,-33*
CCc1ccc(C(=O)Nc2cccc(-c3nc4cc(C(C)C)ccc4o3)c2)cc1,2,1,-5,-2,-5
Oc1ccccc1C1C=C(c2ccc3c(c2)OCO3)NC(c2c(F)cccc2Cl)N1 (configuration not stated),12,1,2,4,32
Cc1ccc2occ(/C=N/NC(=O)c3ccc(Cl)cc3)c(=O)c2c1,2,0,2,-4,-9
Cc1cc([N+](=O)[O-])cc(C)c1OCC(=O)N/N=C/c1ccc(OC(=O)c2ccccc2Br)cc1,4,0,-4,-7,-33*
